# Values joined by “and” are separate entries in the source; they are usually repeats but may differ in a detail not shown here. Identical values can stand only once. Records with an inconclusive call do not appear. A call without a number means that no potency is given here. Active and inactive are the calls of the source. Unless noted, calls follow the shape of the dose curve; as a rule, active = well fitted cell-killing curve with a large enough effect; inconclusive = small, poorly fitted or top-dose-only effect; inactive = flat fitted curve, though single readings scatter.
# Columns and labels:
# [1] = Cell Viability - LYMP2-008 (AID 980); also: nearly all actives have a fitted effect of over 60% in size
# Method in brief: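 Human lymphoblastoid cells (2500/well) were plated, held 5 hr at 37 C, then exposed to compounds for 24 hr at 37 C in complete medium. Intracellular ATP was read by CellTiter-Glo luminescence; AC50 from Hill-fitted concentration-response.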
# [2] = Cell Viability - LYMP2-010 (AID 981); also: nearly all actives have a fitted effect of over 55% in size
# Method in brief: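 Human lymphoblastoid LYMP2-010 cells (2500/well) were preincubated 5 hr at 37 C, then exposed to compounds for 24 hr at 37 C in complete medium. Intracellular ATP was measured by CellTiter-Glo luminescence after 30 min at room temperature; AC50 from Hill-fitted concentration-response.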
# [3] = Cell Viability - LYMP2-012 (AID 982);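 also: cellular ATP by luciferase luminescence where a drop means cytotoxicity; cells exposed to compound for one day before reading; nearly all actives have a fitted effect of over 55% in size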
# [4] = Cell Viability - LYMP2-014 (AID 983); also: series mostly up to about 92 µM; nearly all actives have a fitted effect of over 50% in size
# Method in brief: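 Human lymphoblastoid cells (2500/well) were pre-incubated 5 hr at 37 C, then exposed to compounds in complete medium for 24 hr at 37 C. Intracellular ATP was read by CellTiter-Glo luminescence after 30 min at room temperature; AC50 from Hill fits.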
# [5] = Cell Viability - LYMP2-016 (AID 984); also: nearly all actives have a fitted effect of over 55% in size
# Method in brief: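 Acute toxicity in a Coriell human lymphoblastoid line is scored as loss of intracellular ATP over 24 h of treatment in complete medium. CellTiter-Glo signal is fitted across concentrations with the Hill equation to give AC50.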
# [6] = Cell Viability - LYMP2-020 (AID 986); also: series mostly up to about 92 µM; nearly all actives have a fitted effect of over 55% in size
# Method in brief: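 Human lymphoblastoid cells, 2500/well, were pre-incubated 5 hr at 37 C, then exposed to compounds for 24 hr at 37 C in complete medium. Intracellular ATP was read by CellTiter-Glo luminescence, and AC50 was derived by Hill fitting of concentration-response data.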
# [7] = Cell Viability - LYMP2-022 (AID 987); also: nearly all actives have a fitted effect of over 55% in size
# Method in brief: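 Human lymphoblastoid cells, 2500/well, preincubated 5 hr at 37 C, then exposed to compounds over a concentration range for 24 hr at 37 C in complete medium. Viability read as intracellular ATP by CellTiter-Glo luminescence after 30 min at room temperature; AC50 from Hill fits.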
# [8] = Cell Viability - LYMP2-024 (AID 988); also: nearly all actives have a fitted effect of over 60% in size
# Method in brief: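 Human lymphoblastoid cells (2500/well) in complete medium were preincubated 5 hr at 37 C, then exposed to compounds for 24 hr at 37 C. Intracellular ATP was read by CellTiter-Glo luminescence; AC50 from Hill-equation fits of concentration-response data.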
# [9] = Cell Viability - LYMP1-002 - Assay at 24 hr (AID 993)
# Method in brief: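 Human lymphoblastoid LYMP1-002 cells, 2500/well in complete medium, were treated with compounds for 24 h at 37 C; intracellular ATP was read by CellTiter-Glo luminescence. AC50 values came from Hill-equation fits of qHTS concentration-response data.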
# [10] = Cell Viability - LYMP1-002 - Assay at 40 hr (AID 994); also: nearly all actives have a fitted effect of over 60% in size
# Method in brief: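 Human lymphoblastoid cells, 2500/well in complete medium, were preincubated 5 hr at 37 C, then exposed to compounds for 40 hr at 37 C. Intracellular ATP was read by CellTiter-Glo luminescence after 30 min at room temperature; AC50 from Hill-equation fits.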
# [11] = qHTS Assay for Identification of Small Molecule Inducers of Hypoxia Response (AID 2120; active = well fitted curve in the direction sought with a large enough effect in the signal ratio, with a control signal flat, not every such curve was filed as active; the % refers to the signal ratio)
# Method in brief: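 HRE-beta-lactamase reporter in CellSensor HRE-bla ME-180 cells, 2500 cells/well in Opti-MEM with 0.5% dialyzed FBS; compounds tested as titration series, 17 h at 37 degrees C. CCF4 substrate 2.5 h at room temperature; AC50 from 460/530 nm ratio.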
# [12] = molecular target: Estrogen receptor (Homo sapiens) (UniProt P03372); experiment: qHTS assay for small molecule antagonists of estrogen receptor alpha signaling (AID 588513; active = well fitted curve in the direction sought with a large enough effect in the signal ratio, with a control signal flat, not every such curve was filed as active; the % refers to the signal ratio)
# Sequence of Estrogen receptor (Homo sapiens) (P03372 whole entry, looked up): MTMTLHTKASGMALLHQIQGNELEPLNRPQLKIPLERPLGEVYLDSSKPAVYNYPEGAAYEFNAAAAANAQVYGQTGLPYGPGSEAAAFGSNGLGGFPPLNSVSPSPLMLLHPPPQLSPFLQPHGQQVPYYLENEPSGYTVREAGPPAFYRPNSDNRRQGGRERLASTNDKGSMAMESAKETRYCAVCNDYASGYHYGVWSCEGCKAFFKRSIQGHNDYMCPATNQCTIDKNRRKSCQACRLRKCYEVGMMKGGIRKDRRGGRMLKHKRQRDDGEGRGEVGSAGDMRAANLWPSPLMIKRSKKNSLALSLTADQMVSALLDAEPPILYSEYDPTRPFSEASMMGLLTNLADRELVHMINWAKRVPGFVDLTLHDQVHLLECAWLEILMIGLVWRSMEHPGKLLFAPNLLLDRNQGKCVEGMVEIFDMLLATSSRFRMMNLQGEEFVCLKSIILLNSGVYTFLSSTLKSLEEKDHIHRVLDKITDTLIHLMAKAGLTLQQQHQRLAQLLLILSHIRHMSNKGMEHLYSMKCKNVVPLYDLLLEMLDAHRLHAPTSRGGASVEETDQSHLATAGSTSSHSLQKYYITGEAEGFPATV
# Method in brief: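 Cells were plated at 5000/well and incubated 4 h at 37 C. Compounds were added as 1:2 dilution series, duplicates. 17-beta-estradiol (0.5nM final) was added for 18 h before CCF4 detection.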
# [13] = molecular target: Estrogen receptor (Homo sapiens) (UniProt P03372); experiment: qHTS assay for small molecule agonists of estrogen receptor alpha signaling (AID 588514; calls by dose curve; also: nearly all actives have a fitted effect of over 70% in size)
# Method in brief: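 ER-alpha-UAS-bla GripTite HEK 293 cells in medium with 2% charcoal/dextran-treated FBS were treated with compound titrations at 37 C for 18 hrs; beta-lactamase reporter read by CCF4 fluorescence after 2 hrs at RT.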
# [14] = molecular target: Bile acid receptor (Homo sapiens) (UniProt Q96RI1); experiment: qHTS assay for small molecule antagonists of farnesoid X receptor signaling (AID 588526; calls by dose curve)
# Sequence of Bile acid receptor (Homo sapiens) (Q96RI1 whole entry, looked up): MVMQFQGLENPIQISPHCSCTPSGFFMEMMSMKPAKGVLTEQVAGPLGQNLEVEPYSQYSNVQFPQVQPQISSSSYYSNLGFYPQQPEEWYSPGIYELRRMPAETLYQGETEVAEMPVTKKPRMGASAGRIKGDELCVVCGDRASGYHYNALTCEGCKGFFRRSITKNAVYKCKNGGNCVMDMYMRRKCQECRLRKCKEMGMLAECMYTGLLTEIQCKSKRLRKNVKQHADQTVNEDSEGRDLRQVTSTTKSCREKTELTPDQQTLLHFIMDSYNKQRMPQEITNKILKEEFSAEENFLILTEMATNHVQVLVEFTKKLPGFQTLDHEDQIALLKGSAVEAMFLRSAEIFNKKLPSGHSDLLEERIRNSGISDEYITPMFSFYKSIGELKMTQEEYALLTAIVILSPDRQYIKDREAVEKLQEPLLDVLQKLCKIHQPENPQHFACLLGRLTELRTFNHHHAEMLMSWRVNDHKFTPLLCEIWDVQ
# Method in brief: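 Antagonist mode: titrated compounds tested against chenodeoxycholic acid stimulation (normalized to 50 uM CDCA and DMSO) in GeneBLAzer HEK293T cells for 16 h. Beta-lactamase read by CCF4 fluorescence; IC50 from Hill fits.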
# [15] = molecular target: Bile acid receptor (Homo sapiens) (UniProt Q96RI1); experiment: qHTS assay for small molecule agonists of farnesoid X receptor signaling (AID 588527; calls by dose curve; also: series mostly up to about 77 µM); conditions: HEK293T FXR-UAS-bla, beta-lactamase ratio, 16 h; stronger effect = higher value
# Method in brief: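 Quantitative HTS used FXR-UAS-bla HEK293T cells with 16 h compound incubation at 37 C. EC50 values came from concentration-response curves normalized to chenodeoxycholic acid.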
# [16] = molecular target: Peroxisome proliferator-activated receptor delta (Homo sapiens) (UniProt Q03181); experiment: qHTS assay for small molecule agonists of peroxisome proliferator-activated receptor delta signaling (AID 588534; calls by dose curve)
# Sequence of Peroxisome proliferator-activated receptor delta (Homo sapiens) (Q03181 whole entry, looked up): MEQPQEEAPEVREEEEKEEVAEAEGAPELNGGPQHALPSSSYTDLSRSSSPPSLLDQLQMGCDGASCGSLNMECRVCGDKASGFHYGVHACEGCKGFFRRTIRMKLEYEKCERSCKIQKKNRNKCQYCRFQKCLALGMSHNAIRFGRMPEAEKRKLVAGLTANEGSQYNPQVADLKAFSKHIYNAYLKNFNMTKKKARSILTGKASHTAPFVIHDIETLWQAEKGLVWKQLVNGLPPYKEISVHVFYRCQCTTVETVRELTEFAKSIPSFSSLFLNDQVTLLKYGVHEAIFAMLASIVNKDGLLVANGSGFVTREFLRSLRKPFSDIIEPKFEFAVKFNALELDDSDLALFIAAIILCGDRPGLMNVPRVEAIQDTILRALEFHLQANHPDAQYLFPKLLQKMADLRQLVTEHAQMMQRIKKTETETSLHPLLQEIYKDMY
# Method in brief: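 Cell-based beta-lactamase reporter assay run in agonist mode: cells seeded and incubated 5 hrs at 37 C, compounds added and incubated 18 hrs at 37 C. CCF4 dye fluorescence read after 2 hrs at RT; EC50 and efficacy from Hill fits.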
# [17] = qHTS assay for small molecule antagonists of peroxisome proliferator-activated receptor delta signaling (AID 588535; active = well fitted inhibition curve with a large enough effect in the signal ratio, with a control signal flat, not every such curve was filed as active; the % refers to the signal ratio;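 as to max response: cells co-treated with a PPAR-delta agonist as stimulator during compound exposure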); conditions: HEK293T PPARd-UAS-bla, beta-lactamase FRET ratio, 18 h; 460 nm channel
# Method in brief: (§1)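 Cells were seeded at 4000 per well in assay medium containing 2% charcoal/dextran FBS and held 5 hrs at 37 C. Compounds were then added for 18 hrs. CCF4 substrate was applied for 2 hrs at room temperature before fluorescence reading.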
# [18] = molecular target: Peroxisome proliferator-activated receptor delta (Homo sapiens) (UniProt Q03181); experiment: as above
# Method in brief: as §1
# [19] = molecular target: Peroxisome proliferator-activated receptor gamma (Homo sapiens) (UniProt P37231); experiment: qHTS assay for small molecule agonists of peroxisome proliferator-activated receptor gamma signaling (AID 588536; active = well fitted curve in the direction sought with a large enough effect in the signal ratio, with a control signal flat, not every such curve was filed as active; the % refers to the signal ratio)
# Sequence of Peroxisome proliferator-activated receptor gamma (Homo sapiens) (P37231 whole entry, looked up): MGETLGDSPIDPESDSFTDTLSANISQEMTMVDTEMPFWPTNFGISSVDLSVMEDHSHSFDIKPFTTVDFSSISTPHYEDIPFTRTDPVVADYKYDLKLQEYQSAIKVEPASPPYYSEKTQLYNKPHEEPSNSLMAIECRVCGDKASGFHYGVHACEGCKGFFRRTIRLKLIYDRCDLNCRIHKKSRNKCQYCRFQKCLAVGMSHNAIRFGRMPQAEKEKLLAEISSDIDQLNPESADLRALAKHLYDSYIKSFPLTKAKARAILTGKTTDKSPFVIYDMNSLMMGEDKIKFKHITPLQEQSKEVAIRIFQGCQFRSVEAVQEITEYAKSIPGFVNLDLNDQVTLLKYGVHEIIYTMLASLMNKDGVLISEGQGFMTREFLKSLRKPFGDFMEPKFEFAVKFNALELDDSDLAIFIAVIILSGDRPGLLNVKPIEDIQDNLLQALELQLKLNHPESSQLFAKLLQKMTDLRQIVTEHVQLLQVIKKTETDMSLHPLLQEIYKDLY
# Method in brief: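 HEK293 UAS-bla reporter line, 1% charcoal/dextran FBS; titration, 16 h, 37 C; CCF4 loading 2 h RT; fluorescence 460/530 nm. Normalized to rosiglitazone 2 uM = 100%, DMSO = 0%.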
# [20] = qHTS assay for small molecule agonists of retinoid X receptor alpha signaling (AID 588544); conditions: HEK293T RXRa-UAS-bla, beta-lactamase reporter, 18 h; 530 nm emission
# [21] = molecular target: Thyroid hormone receptor beta (Homo sapiens) (UniProt P10828); experiment: qHTS assay for small molecule agonists of thyroid hormone receptor beta signaling (AID 588545; calls by dose curve)
# Sequence of Thyroid hormone receptor beta (Homo sapiens) (P10828 whole entry, looked up): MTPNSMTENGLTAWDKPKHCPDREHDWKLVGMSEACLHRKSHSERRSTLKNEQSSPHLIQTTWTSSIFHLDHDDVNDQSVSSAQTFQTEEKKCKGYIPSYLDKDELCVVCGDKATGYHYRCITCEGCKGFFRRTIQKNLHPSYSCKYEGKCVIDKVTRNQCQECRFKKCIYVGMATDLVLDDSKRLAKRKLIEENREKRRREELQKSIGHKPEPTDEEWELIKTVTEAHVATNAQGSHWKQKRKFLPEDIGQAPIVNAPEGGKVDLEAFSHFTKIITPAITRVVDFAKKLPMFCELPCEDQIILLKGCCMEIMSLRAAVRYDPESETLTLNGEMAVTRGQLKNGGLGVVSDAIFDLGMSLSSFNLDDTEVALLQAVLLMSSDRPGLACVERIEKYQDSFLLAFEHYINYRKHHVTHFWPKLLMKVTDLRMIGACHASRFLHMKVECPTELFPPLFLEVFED
# Method in brief: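 Stimulation of a TR-driven beta-lactamase reporter was quantified in GripTite HEK 293 cells. Compound series ran for 18 hrs; curves were normalized to T3 and DMSO controls and fitted to yield EC50.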
# [22] = qHTS assay for small molecule antagonists of retinoid X receptor alpha signaling (AID 588546); conditions: HEK293T RXRa-UAS-bla, beta-lactamase ratio, antagonist mode; measured here: W530 green channel, cytotoxicity proxy;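 also: cells stimulated with 9-cis-retinoic acid as agonist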
# Method in brief: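 Beta-lactamase reporter inhibition, read as CCF4 fluorescence ratio (ex 405, em 460/530 nm) after 2 h at RT. HEK293T UAS-bla cells, 2500/well, were stimulated with 9-cis-RA at 500 or 100 nM final alongside test compound for 18 h at 37 C.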
compound,measurement,setting,value
CCCOC(=O)c1ccccc1C(=O)OCCC,Potency,[1],inactive
same,Potency,[2],inactive
same,Potency,[3],inactive
same,Potency,[4],inactive
same,Potency,[5],inactive
same,Potency,[6],inactive
same,Potency,[7],inactive
same,Potency,[8],inactive
same,Potency,[9],inactive
same,Potency,[10],inactive
same,outcome,[11],inactive
same,Potency,[12],inactive
same,Potency,[13],inactive
same,outcome,[14],inactive
same,activation,[15],-0.825% (inactive) and -0.41% (inactive)
same,outcome,[16],inactive
same,max response,[17],2.17%
same,Potency,[18],inactive
same,outcome,[19],inactive
same,max response,[20],8.06% and -8.01%
same,outcome,[21],inactive
same,max response,[22],3.93% and -2.34%
